A short description of experiment [1]: optical density shifts of acrAB sulA E. coli – strain DRC41, OD650, 48 h, E. coli filamentation inducer project, primary screen (AID 1152).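 Note: E. coli MC1000 strain DRC41 lacking acrAB efflux pump and sulA.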 Conditions: higher = more signal, called active from +8 up or from −8 down.
Experiment [2] is described as follows: probe aLefty1 binding on compound microarray – biochemical, small-molecule microarray, 635/667 nm fluorescence, primary screen (AID 1153).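 Note: score merges spot fluorescence with signal-to-noise ratio from the scanned slide images.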 The following applies: higher = more signal.
A short description of experiment [3]: plasmodial surface anion channel blockers, osmotic lysis – cell-based, P. falciparum Indochina, OD700, 1 h, primary screen (AID 1154). Conditions: P. falciparum Indochina infected RBC osmotic lysis, higher = more signal, called active from +8 up or from −8 down.
Experiment [4] is described as follows: plasmodial surface anion channel blockers, osmotic lysis – cell-based, P. falciparum Indochina, OD700, 2 h, primary screen (AID 1155).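 Note: lysis reports solute entry through the parasite surface anion channel PSAC.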 Conditions: P. falciparum Indochina infected erythrocytes, higher = more signal, called active from +8 up or from −8 down.
The nature of experiment [5]: changes in parasitized red cell lysis, either direction – P. falciparum Indochina, OD700, 3 h, PSAC antagonist project, primary screen (AID 1156). Conditions: P. falciparum-infected erythrocytes, osmotic lysis, higher = more signal, called active from +8 up or from −8 down.
A short description of experiment [6]: plasmodial surface anion channel blockers, osmotic lysis – cell-based, P. falciparum Indochina, OD700, 18 h, primary screen (AID 1157). Conditions: P. falciparum Indochina infected erythrocytes, osmotic lysis OD700, 18 h; higher = more signal, called active from +8 up or from −8 down.
A short description of experiment [7]: S6 kinase pathway phospho-S6 level changes – cell-based, A549, cytoblot, luminescence, serum-stimulated, primary screen (AID 1158).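 Note: serum-stimulated A549 lung adenocarcinoma cells; signal is phosphorylated S6 detected by cytoblot immunostaining with HRP secondary.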 The following applies: 5 h, higher = more signal.
Experiment [8] concerns the target NADPH oxidase 2 (Homo sapiens) (UniProt P04839). Description: compounds shifting NOX2 Amplex Red fluorescence – cell-based, HEK293-NOX2, PMA-stimulated, NOX inhibitor project, primary screen (AID 1159). Note: test concentration not given here. The following applies: 45 min, higher = more signal, called active from +8 up or from −8 down.
The target of experiment [9] is NADPH oxidase 4 (Homo sapiens) (UniProt Q9NPH5). Description: compounds shifting NOX4 Amplex Red fluorescence – cell-based, HEK293-NOX4, tetracycline-induced, NOX inhibitor project, primary screen (AID 1160). Conditions: HEK293-NOX4, Amplex Red H2O2 fluorescence, 45 min; higher = more signal, called active from +8 up or from −8 down.
Experiment [10] has as its target NADPH oxidase 5 (Homo sapiens) (UniProt Q96PH1). Nature of the experiment: compounds shifting NOX5 Amplex Red fluorescence – cell-based, HEK293-NOX5, NOX inhibitor project, primary screen (AID 1161). The following applies: HEK293-NOX5, ionomycin, 45 min, higher = more signal.

Experimental findings from PubChem BioAssay are described below.

Calls of active or inactive are those of the source.

NADPH oxidase 5 (Homo sapiens), sequence (Q96PH1 whole entry, looked up): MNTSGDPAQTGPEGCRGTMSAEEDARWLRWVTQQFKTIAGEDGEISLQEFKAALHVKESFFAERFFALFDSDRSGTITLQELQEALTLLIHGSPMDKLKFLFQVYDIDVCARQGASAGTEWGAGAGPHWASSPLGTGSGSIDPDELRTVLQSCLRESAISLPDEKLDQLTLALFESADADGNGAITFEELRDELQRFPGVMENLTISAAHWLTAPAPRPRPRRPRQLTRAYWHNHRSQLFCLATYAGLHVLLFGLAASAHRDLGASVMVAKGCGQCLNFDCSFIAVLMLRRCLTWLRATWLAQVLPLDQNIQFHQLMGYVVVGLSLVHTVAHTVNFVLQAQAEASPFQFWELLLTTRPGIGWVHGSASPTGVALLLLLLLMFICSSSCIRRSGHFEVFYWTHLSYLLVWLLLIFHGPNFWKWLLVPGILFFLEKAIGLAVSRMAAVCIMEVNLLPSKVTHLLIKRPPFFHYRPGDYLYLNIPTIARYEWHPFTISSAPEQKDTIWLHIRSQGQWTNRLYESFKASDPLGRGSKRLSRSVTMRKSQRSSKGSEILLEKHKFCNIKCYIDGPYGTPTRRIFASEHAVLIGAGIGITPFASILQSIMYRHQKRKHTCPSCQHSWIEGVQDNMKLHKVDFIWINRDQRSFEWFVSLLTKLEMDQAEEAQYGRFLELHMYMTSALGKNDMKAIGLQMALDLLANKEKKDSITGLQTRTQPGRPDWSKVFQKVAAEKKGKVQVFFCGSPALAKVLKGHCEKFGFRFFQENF
NADPH oxidase 2 (Homo sapiens), sequence (P04839 whole entry, looked up): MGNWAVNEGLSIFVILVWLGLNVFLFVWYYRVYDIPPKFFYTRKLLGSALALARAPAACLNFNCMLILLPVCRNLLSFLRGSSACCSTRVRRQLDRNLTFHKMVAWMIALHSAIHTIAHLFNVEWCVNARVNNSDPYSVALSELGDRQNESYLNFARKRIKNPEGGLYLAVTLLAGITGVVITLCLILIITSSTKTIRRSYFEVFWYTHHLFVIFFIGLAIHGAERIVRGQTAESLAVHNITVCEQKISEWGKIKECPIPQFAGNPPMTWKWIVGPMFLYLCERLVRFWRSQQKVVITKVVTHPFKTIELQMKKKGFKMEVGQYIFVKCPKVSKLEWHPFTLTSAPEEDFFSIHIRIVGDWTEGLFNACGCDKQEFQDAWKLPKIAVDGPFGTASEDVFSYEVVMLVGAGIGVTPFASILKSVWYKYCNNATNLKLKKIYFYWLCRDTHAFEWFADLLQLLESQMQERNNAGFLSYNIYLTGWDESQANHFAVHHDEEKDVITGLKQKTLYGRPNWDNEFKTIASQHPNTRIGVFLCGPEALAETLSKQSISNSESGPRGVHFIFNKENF
NADPH oxidase 4 (Homo sapiens), sequence (Q9NPH5 whole entry, looked up): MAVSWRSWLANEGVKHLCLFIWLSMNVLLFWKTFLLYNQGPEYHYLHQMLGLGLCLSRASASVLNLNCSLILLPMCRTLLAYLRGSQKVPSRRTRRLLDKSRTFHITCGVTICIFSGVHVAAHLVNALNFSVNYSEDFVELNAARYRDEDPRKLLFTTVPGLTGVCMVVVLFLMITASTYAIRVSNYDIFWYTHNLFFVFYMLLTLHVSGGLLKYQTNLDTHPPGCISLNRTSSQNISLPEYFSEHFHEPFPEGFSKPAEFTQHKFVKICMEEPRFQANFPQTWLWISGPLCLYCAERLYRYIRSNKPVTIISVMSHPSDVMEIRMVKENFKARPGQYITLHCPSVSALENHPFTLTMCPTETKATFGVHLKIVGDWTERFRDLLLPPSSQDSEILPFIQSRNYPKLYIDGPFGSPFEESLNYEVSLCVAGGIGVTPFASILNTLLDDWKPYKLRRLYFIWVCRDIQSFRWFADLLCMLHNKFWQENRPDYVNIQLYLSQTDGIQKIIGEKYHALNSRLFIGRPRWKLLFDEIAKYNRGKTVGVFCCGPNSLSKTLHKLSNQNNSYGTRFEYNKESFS

With `CC(=O)NCCCC[C@@H]1NC(=O)[C@@H]2C[C@H](C(=O)NCCCCN(C)C)[C@H](c3ccc(O)cc3)N2C1=O`, the z-score in [1] was 1.62 (inactive); in experiment [3], 0.453 (inactive); in experiment [4], -0.233 (inactive); in [5], 1.13 (inactive); in experiment [6], 0.153 (inactive); in experiment [7] it was -0.051. For the same compound, the z-score is 0.0273 (inactive) in experiment [8], 0.192 (inactive) in experiment [9] and 0.546 in experiment [10]. The same compound had a composite z-score in experiment [2] of -0.29.
As to `CC(C)N1C(=O)C[C@@](C(=O)NCc2ccccc2)(c2ccc([N+](=O)[O-])cc2)[C@H]1c1ccc(CO)cc1`, the z-score was 1.05 (inactive) in [1]; 1.58 (inactive) in experiment [3]; -0.273 (inactive) in experiment [4]; 1.03 (inactive) in [5]; 0.449 (inactive) in experiment [6]; -0.081 in experiment [7]. Moreover, the figures for the z-score in [8], in experiment [9] and in [10] were -0.85 (inactive), -0.235 (inactive) and -1.72, respectively. The composite z-score in experiment [2] is -0.409.
Consider `C[C@]1(C(=O)NCc2ccccc2)c2ccccc2C(=O)N(Cc2ccc(OC(F)(F)F)cc2)[C@H]1c1ccc(CO)cc1`, for which the z-score in experiment [1] was 1.17 (inactive); in experiment [3], 3.54 (inactive); in experiment [4], -0.18 (inactive); in experiment [5] it was -0.495 (inactive); in [6] it was -0.779 (inactive); in experiment [7], 0.843. Also, the results for the z-score in experiment [8], in [9] and in [10] were -0.944 (inactive), -1.33 (inactive) and -0.499, respectively. The composite z-score in experiment [2] was -0.142.
With `O=C/C=C/c1ccc2c(c1)OCO2`, the z-score in [1] is 0.586 (inactive); in experiment [3], -0.448 (inactive); in experiment [4], -1.11 (inactive); in experiment [5] it was 0.321 (inactive); in experiment [6], -2.47 (inactive); in experiment [7], 1.25. Moreover, the figures for the z-score in experiment [8], in experiment [9] and in experiment [10] were -0.41 (inactive), -0.502 (inactive) and 0.961, respectively. The composite z-score in experiment [2] is -0.205.
`CC(=O)NCCCC[C@@H]1NC(=O)[C@H]2C[C@@H](C(=O)NCCCCCC[N+](C)(C)C)[C@@H](c3cccc(OCCO)c3)N2C1=O`: the z-score in experiment [1] was 1.52 (inactive); in experiment [3], 2.86 (inactive); in experiment [4] it was -1.48 (inactive); in experiment [5] it was 0.657 (inactive); in experiment [6], -2.25 (inactive); in experiment [7] it was 0.778. Besides, the values for the z-score in experiment [8], in experiment [9] and in experiment [10] were -0.329 (inactive), 0.383 (inactive) and -0.465, respectively. The composite z-score in experiment [2] amounted to 0.147.
On to `O=C1C2C=CC(C(O)c3ccc(B(O)O)cc3)N(Nc3ccccc3)C2C(=O)N1c1ccccc1` (stereo not given), for which the z-score in experiment [1] is -1.52 (inactive); in experiment [3], 1.07 (inactive); in [4], -0.447 (inactive); in experiment [5], 0.977 (inactive); in experiment [6] it was -0.447 (inactive); in experiment [7] it was 0.64. Moreover, the z-score is -3.57 (inactive) in [8], -5.02 (inactive) in [9] and -7.63 in experiment [10]. For the same compound, the composite z-score in experiment [2] was found to be 0.0315.
In the case of `COc1ccc([Si](C)(C)[C@@H]2[C@@H](CCn3cc([C@H](O)c4ccccc4)nn3)O[C@]3(C(=O)N(Cc4cccc(N5CCOC5=O)c4)c4ccccc43)[C@H]2C)cc1`, the z-score is 1 (inactive) in experiment [1]; 26.3 (active) in experiment [3]; 12.8 (active) in experiment [4]; 1.33 (inactive) in [5]; 1.68 (inactive) in experiment [6]; 0.324 in [7]. Further, the z-score in experiment [8] is -0.662 (inactive); in experiment [9], 2.29 (inactive); in [10] it was 1.84. Besides, the composite z-score in experiment [2] was -0.328.
In the case of `CCOC(=O)[C@H]1C/C=C/C[C@H](C(=O)OCC)C(=O)O[C@H]2[C@@H](OC)O[C@H](CO)[C@@H](OC(=O)Nc3ccc4c(c3)OCO4)[C@@H]2OC1=O`, the z-score in [1] is 1.2 (inactive); in experiment [3], 4.49 (inactive); in [4] it was 1.81 (inactive); in experiment [5] it was -0.564 (inactive); in [6] it was 1.73 (inactive); in experiment [7], 0.483. Moreover, the z-score in experiment [8] was -1.09 (inactive); in experiment [9], -0.854 (inactive); in experiment [10], -0.02. The same compound showed a composite z-score in [2] of -0.0727.
For `COCC(=C=CC[C@H](O)c1ccc(OCCO)cc1)C[C@H](O)c1cc(Cl)cc(Cl)c1O`, the z-score in experiment [1] is 1.37 (inactive); in [3], 10.3 (active); in experiment [4], 2.44 (inactive); in experiment [5], -2.64 (inactive); in experiment [6], -0.162 (inactive); in [7], 0.175. In addition, the z-score was -2.99 (inactive) in experiment [8], -1.12 (inactive) in experiment [9] and -3.26 in [10]. Besides, the composite z-score in experiment [2] amounted to 0.155.
In the case of `C=CC(COC(C)=O)NS(=O)(=O)c1ccc(Br)cc1` (stereo not given), the z-score in experiment [1] is -1.32 (inactive); in experiment [3], 0.132 (inactive); in [4], -0.168 (inactive); in experiment [5], -0.73 (inactive); in [6] it was -0.064 (inactive); in experiment [7] it was 0.495. The z-score in experiment [8] is -0.334 (inactive); in [9], -0.0279 (inactive); in experiment [10] it was -0.377. Further, the composite z-score in experiment [2] turned out to be 0.157.
Consider `Cc1cc(C)cc(N2C(=O)CS(=O)(=O)C2c2cccc([N+](=O)[O-])c2)c1` (stereo not given), for which the z-score in experiment [1] was 0.469 (inactive); in experiment [3] it was 0.548 (inactive); in experiment [4] it was -0.385 (inactive); in [5] it was 0.809 (inactive); in experiment [6], -1.48 (inactive); in [7], 1.48. For the same compound, the z-score in [8] is 0.316 (inactive); in [9] it was 0.227 (inactive); in experiment [10], 1.63. Further, the composite z-score in experiment [2] is 1.33.
Turning to `COc1ccc([Si](C)(C)[C@H]2[C@H](CCn3cc(CCO)nn3)O[C@@]3(C(=O)N(Cc4ccc(N5CCOC5=O)cc4)c4ccccc43)[C@@H]2C)cc1`, the z-score is 0.176 (inactive) in experiment [1]; 33.4 (active) in experiment [3]; 34.8 (active) in experiment [4]; 2.62 (inactive) in experiment [5]; 6.01 (inactive) in experiment [6]; 0.711 in experiment [7]. Further, the z-score in experiment [8] was -0.564 (inactive); in experiment [9], 2.16 (inactive); in experiment [10] it was -0.419. Also, the composite z-score in [2] came out at 0.308.
`CC(C)(C)N1CC=CC23O[C@@H]4C=CCOC(=O)[C@@H]4[C@H]2C(=O)N(CCCCCO)[C@@H]3C1=O` (stereo not given in full): the z-score in experiment [1] is -0.197 (inactive); in experiment [3], 0.987 (inactive); in experiment [4], 0.624 (inactive); in experiment [5], 1.47 (inactive); in [6], 0.453 (inactive); in experiment [7] it was -0.301. For the same compound, the results for the z-score in [8], in experiment [9] and in experiment [10] were 1.27 (inactive), 0.436 (inactive) and 1.52, respectively. Besides, the composite z-score in experiment [2] is -0.0094.
Regarding `CC(c1ccccc1)C(O)C1C=CC2C(=O)NC(=O)C2N1Nc1ccccn1` (stereo not given), the z-score is -0.671 (inactive) in experiment [1]; 0.887 (inactive) in [3]; 0.561 (inactive) in experiment [4]; -0.255 (inactive) in experiment [5]; 0.801 (inactive) in experiment [6]; -0.8 in [7]. Moreover, the z-score in experiment [8] is -0.479 (inactive); in experiment [9], -3.8 (inactive); in [10] it was -1.79. This compound also had a composite z-score in experiment [2] of 0.314.
Take `CN(C)CCCCCCNC(=O)[C@H]1C[C@H]2C(=O)N[C@@H](CCCCN)C(=O)N2[C@H]1c1ccc(O)cc1`: the z-score in experiment [1] is -0.261 (inactive); in experiment [3], -0.294 (inactive); in [4] it was 0.155 (inactive); in [5] it was -0.844 (inactive); in experiment [6], 0.303 (inactive); in experiment [7] it was 0.169. The values for the z-score in experiment [8], in [9] and in experiment [10] were 0.418 (inactive), -0.145 (inactive) and 0.887, respectively. The same compound gave a composite z-score in experiment [2] of 2.82.
